Assay [1] can be described thus: qHTS assay to identify small molecule antagonists of the estrogen receptor alpha (ER-alpha) signaling pathway using the BG1 cell line in the presence of 0.1 nM 17-beta-estradiol - cell viability counter screen (AID 1259241). Further: nearly all actives have a fitted effect of over 40% in size. The method in brief: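 CellTiter-Fluor read (30 min, 37C) on ER-alpha/ERE-luc VM7Luc4E2 cells; 22 hr compound treatment; agonist 0.1 nM E2 final; same-well multiplex.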
(In general: In qHTS, concentration-response curves come from the screen itself.)

Assay [2] is described as follows: qHTS assay to identify small molecule antagonists of the androgen receptor (AR) signaling pathway using the MDA cell line in the presence of 0.5 nM R1881 - cell viability counter screen (AID 1259242). Further: nearly all actives have a fitted effect of over 45% in size. The method, boiled down: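 Fluorescence from CellTiter-Fluor, which reports protease activity of live cells, was read 30 min after reagent addition to MDA-kb2 cells that had been incubated 16 hr with compound and 0.5 nM R1881.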

Assay [3] has as its target Estrogen receptor (Homo sapiens) (UniProt P03372). In words: qHTS assay to identify small molecule antagonists of the estrogen receptor alpha (ER-alpha) signaling pathway using the BG1 cell line in the presence of 0.1 nM 17-beta-estradiol (AID 1259244). Further: nearly all actives have a fitted effect of over 50% in size. Further: potency means the concentration at half of the fitted maximal effect. The method, boiled down:
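Quantitative high-throughput screen in VM7Luc4E2 cells: compound plus 0.1 nM E2 (final), 22 h, 37C, 5% CO2; ONE-Glo added, 30 min room temperature, luminescence measured.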

Assay [4] can be described thus: qHTS assay to identify small molecule phospholipidosis (PLD) inducers (AID 1259344; active means well fitted curve in the direction sought with a large enough effect; an effect the other way counts as inactive or inconclusive). The method in brief:
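Quantitative HTS in HepG2: compound plus LipidTOX Red dye for 24 h, paraformaldehyde fixation with Hoechst 33342, widefield high-content imaging; amiodarone as positive and DMSO as negative control.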

A short description of assay [5]: qHTS assay to identify small molecule HDAC inhibitors (AID 1259364). Further: nearly all actives have a fitted effect of over 45% in size. Further: potency means the concentration at half of the fitted maximal effect. The method in brief: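 Endogenous HDAC class I/II activity was measured in wild-type HCT-116 cells by HDAC-Glo luminescence after 2 h compound treatment.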
A short description of assay [6]: qHTS assay to identify small molecule HDAC inhibitors - cell viability counter screen (AID 1259365). Further: series mostly up to about 92 µM; nearly all actives have a fitted effect of over 50% in size. The method in brief:
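To flag cytotoxic hits, 1,500 wild-type HCT-116 cells per well, plated the day before, receive test compounds for 2hr at 37 C before CellTiter-Glo reagent and a luminescence read.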

The nature of assay [7]: qHTS assay to identify small molecule agonists of the sonic hedgehog signaling (Shh) pathway - cell viability counter screen (AID 1259366). Further: nearly all actives have a fitted effect of over 50% in size. The method, boiled down: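 Fluorescence from CellTiter-Fluor reports live cells in this counter screen. NIH/3T3-derived Gli1-Luc reporter cells receive test compounds for 24hr at 37C; reagent goes in at 23hr.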
Assay [8] is described as follows: qHTS assay to identify small molecule agonists of the sonic hedgehog signaling (Shh) pathway (AID 1259368; calls by dose curve; further: nearly all actives have a fitted effect of over 15% in size; further: potency means the concentration at half of the fitted maximal effect). The method, boiled down: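 Luminescent signal was taken as a measure of Gli1-controlled luciferase expression in stably transfected NIH/3T3-derived cells that had been treated for 24 hr with compounds delivered in DMSO.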
A short description of assay [9]: qHTS assay to identify small molecule antagonists of the sonic hedgehog signaling (Shh) pathway - cell viability counter screen (AID 1259367). Further: nearly all actives have a fitted effect of over 55% in size. The method, boiled down:
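Seed 3T3 Gli1-Luc cells at 2,000 per well; incubate 4 hr; add compound in DMSO, then conditioned medium; incubate at 37C with 5% CO2; add CellTiter-Fluor after 23 hr; read fluorescence 1 hr later.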

Unmarked numbers belong to inactive results. Results filed as inconclusive are left out. Active and inactive are the calls of the source. Unless noted, the call rests on the fitted dose curve; in most records, active means well fitted curve in the direction sought with a large enough effect in the repeat runs; inconclusive means weak or mixed curves; inactive means no such curve, though single readings can be large; an effect the other way counts as inactive or inconclusive.

Estrogen receptor (Homo sapiens), sequence (P03372 whole entry, looked up): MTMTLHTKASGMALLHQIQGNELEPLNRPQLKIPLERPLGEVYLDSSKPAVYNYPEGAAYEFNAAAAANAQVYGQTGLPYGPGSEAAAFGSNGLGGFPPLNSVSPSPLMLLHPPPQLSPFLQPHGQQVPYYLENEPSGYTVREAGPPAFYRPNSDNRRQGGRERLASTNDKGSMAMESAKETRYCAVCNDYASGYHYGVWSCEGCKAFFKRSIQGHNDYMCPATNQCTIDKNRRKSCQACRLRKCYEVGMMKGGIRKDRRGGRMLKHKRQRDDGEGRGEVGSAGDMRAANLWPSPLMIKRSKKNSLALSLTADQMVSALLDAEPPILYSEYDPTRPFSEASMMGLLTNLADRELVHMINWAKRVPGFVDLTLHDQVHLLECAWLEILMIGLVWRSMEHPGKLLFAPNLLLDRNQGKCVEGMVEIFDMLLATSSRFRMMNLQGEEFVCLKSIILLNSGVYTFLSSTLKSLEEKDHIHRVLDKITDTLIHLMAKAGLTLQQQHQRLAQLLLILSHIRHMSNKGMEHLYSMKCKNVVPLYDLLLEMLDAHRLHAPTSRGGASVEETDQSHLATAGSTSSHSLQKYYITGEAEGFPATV

Take `CCCCN1CCCC1C(=O)Nc1c(C)cc(C)cc1C` (centres undefined): the Potency result in assay [1], in assay [2], in assay [3], in [4], in [5] and in [6] was “inactive” each time. Also, the Potency result in [7] and in [8] was “inactive” each time.

As for `CCOC(=O)[C@H](CCc1ccccc1)N[C@@H](C)C(=O)N(CC(=O)O)C1Cc2ccccc2C1`, the Potency result in [1], in [2], in assay [3], in assay [4], in [5] and in [6] was “inactive” throughout. Further, the Potency entry in assay [7], in assay [9] and in assay [8] was “inactive” in each case.

As to `OC[C@H]1O[C@@H](n2cnc3c(=S)nc[nH]c32)[C@H](O)[C@@H]1O`, the Potency result in [1], in [2], in [3], in [4], in assay [5] and in assay [6] was “inactive” in each case. Also, the Potency entry in assay [7], in assay [9] and in assay [8] was “inactive” throughout.

`CCn1cc(C(=O)O)c(=O)c2cc(F)c(N3CCNCC3)cc21`: the Potency result in assay [1], in assay [2], in assay [3], in assay [4], in assay [5] and in [6] was “inactive” each time. The Potency result in assay [7], in assay [9] and in assay [8] was “inactive” throughout.

For the compound `NCCNCCO`, the Potency result in assay [1], in assay [2], in assay [3], in assay [5], in assay [6] and in assay [7] was “inactive” each time. For the same compound, the Potency entry in [9] and in assay [8] was “inactive” each time.

As to `C[C@@H](CN(C)C)CN1c2ccccc2Sc2ccccc21`, the Potency result in assay [1], in assay [2], in assay [3], in assay [5], in assay [6] and in assay [8] was “inactive” in each case.

On to `CCOC(=O)/C=C/C(=O)OCC`, for which the Potency result in [1], in assay [2], in [3], in assay [5], in [6] and in assay [7] was “inactive” each time. Moreover, the Potency entry in assay [9] and in assay [8] was “inactive” throughout.

Consider `C=C(C)C(=O)OCCOCCOC(=O)C(=C)C`, for which the Potency entry in [1], in assay [2], in assay [3], in assay [5], in assay [6] and in [7] was “inactive” each time. Moreover, the Potency result in assay [9] and in assay [8] was “inactive” throughout.

As for `Cc1ccccc1N=C(N)Nc1ccccc1C`, the Potency entry in assay [1], in assay [2], in assay [3], in [5], in [6] and in assay [7] was “inactive” in each case. Moreover, the Potency entry in assay [8] was “inactive”.

Take `CN1C(C(=O)Nc2ccccn2)=C(O)c2sccc2S1(=O)=O`: the Potency entry in [1], in [2], in assay [3], in assay [6], in assay [7] and in assay [9] was “inactive” in each case. Also, the Potency result in [8] is “inactive”.

For the compound `Cc1ccc(CO)cc1`, the Potency result in assay [1], in assay [2], in assay [3], in assay [5], in assay [6] and in assay [7] was “inactive” each time. Also, the Potency result in assay [9] and in assay [8] was “inactive” each time.

As for `CCC=CC#N`, the Potency result in [1], in [2], in assay [3], in assay [6], in assay [7] and in assay [9] was “inactive” in each case. Further, the figures for the Potency in assay [5] and in assay [8] were 21 µM (active) and 29.7 µM (active), respectively.

Turning to `C1C[C@@H]2[C@H]3CC[C@H](C3)[C@@H]2C1`, the Potency result in assay [1], in assay [2], in [3], in [5], in assay [6] and in [7] was “inactive” throughout. The Potency result in [9] and in assay [8] was “inactive” throughout.

Take `C=C(C)CCCC(C)CCO` (centres undefined): the Potency entry in assay [1], in assay [2], in assay [3], in assay [5], in assay [6] and in assay [7] was “inactive” in each case. In addition, the Potency entry in [9] and in assay [8] was “inactive” throughout.

Consider `CN1CCCN=C1COC(=O)C(O)(c1ccccc1)C1CCCCC1` (centres undefined), for which the Potency entry in assay [1], in assay [2], in assay [3], in [5], in assay [6] and in assay [7] was “inactive” throughout. Further, the Potency entry in [9] and in assay [8] was “inactive” throughout.

`CC(O)c1ccccc1` (centres undefined): the Potency entry in assay [1], in [2], in assay [3], in assay [5], in [6] and in assay [7] was “inactive” in each case. In addition, the Potency result in assay [9] and in assay [8] was “inactive” throughout.

For the compound `Cc1cc(C)c(N)cc1C`, the Potency entry in assay [1], in [2], in assay [3], in assay [5], in [6] and in assay [7] was “inactive” throughout. The Potency result in assay [9] and in assay [8] was “inactive” each time.

For the compound `COC(=O)CS`, the Potency entry in assay [1], in assay [2], in assay [3], in assay [6], in assay [7] and in [9] was “inactive” in each case. Besides, the Potency result in assay [8] was “inactive”. The Potency in assay [5] is 26.3 µM (active).

For the compound `C=CC(C)(CCC=C(C)C)OC(=O)CC(C)C` (centres undefined), the Potency result in [1], in assay [2], in assay [3], in assay [6], in assay [7] and in [9] was “inactive” throughout. Moreover, in assay [8], the Potency result was “inactive”.

For the compound `C=COCC(C)C`, the Potency result in assay [1], in [2], in assay [3], in assay [5], in [6] and in assay [7] was “inactive” in each case. In addition, the Potency entry in assay [9] and in assay [8] was “inactive” throughout.

For the compound `CC(C)(C)C(=O)C(=O)O`, the Potency entry in [1], in assay [2], in assay [3], in assay [5], in [6] and in assay [7] was “inactive” each time. The Potency result in assay [9] and in assay [8] was “inactive” throughout.

With `COC(=O)CCS`, the Potency entry in [1], in assay [2], in [3], in assay [5], in assay [6] and in assay [7] was “inactive” throughout. Further, the Potency result in [9] and in assay [8] was “inactive” throughout.

For the compound `CC1(CN2CCC(n3c(=O)[nH]c4ccccc43)CC2)OCc2ccccc2-n2cccc21` (centres undefined), the Potency result in assay [1], in [2], in assay [6], in [7], in assay [9] and in [8] was “inactive” throughout. Also, in assay [3], the Potency was 29.8 µM (active).

Consider `CC=C(Cl)Cl`, for which the Potency entry in assay [1], in assay [2], in assay [3], in assay [5], in [6] and in assay [7] was “inactive” throughout. In addition, the Potency entry in assay [9] and in [8] was “inactive” each time.

`C=C1CCC2CC1C2(C)C` (centres undefined): the Potency result in assay [1], in [2], in assay [3], in assay [6], in assay [7] and in assay [9] was “inactive” in each case. Besides, in assay [8], the Potency result was “inactive”.

With `CCCCCCCCCI`, the Potency entry in assay [1], in [2], in assay [3], in assay [5], in [6] and in [7] was “inactive” throughout. Moreover, the Potency entry in [9] and in assay [8] was “inactive” throughout.

Turning to `CCCCCC#CC(=O)OC`, the Potency entry in [1], in [2], in assay [3], in [6], in assay [7] and in assay [9] was “inactive” in each case. Further, the Potency result in assay [8] is “inactive”.

On to `Cc1ccco1`, for which the Potency result in [1], in [2], in assay [3], in [5], in [6] and in [7] was “inactive” each time. In addition, the Potency entry in [9] and in assay [8] was “inactive” each time.
